From the supplement of paper PMC10646978 come the findings set out here.

Common to all, as to conditions: modulator concentration 10 µM
The subject of assay [1] is RAW-Dual (murine macrophage reporter line). Put plainly: NF-kB reporter (SEAP) activity fold change vs agonist alone; higher = enhanced NF-kB activity. In short, it runs like this: (§1)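 RAW-Dual murine macrophage reporter cells were seeded at 50 000 per well in 384-well plates and pre-incubated 1 hour at 37 °C with compound pin-transferred to 10 μM final. After 1 hour, a PRR agonist was added and cells incubated overnight. Supernatant NF-κB (SEAP, QUANTI-Blue, 620 nm absorbance) and IRF (Lucia luciferase, QUANTI-Luc, luminescence) signals were divided by the mean agonist-only control on the same plate to give fold change. Two replicate plates were averaged, with errors by propagation.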

For assay [2] the test system is unchanged. Put plainly: IRF reporter (Lucia luciferase) activity fold change vs agonist alone; higher = enhanced IRF activity. In short, it runs like this:
as §1

The test system is the same in assay [3]. In words: viability score (confluency relative to resting cells, overnight) (fraction); higher = more viable, active = viable (0.7 or more). In short, it runs like this:
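Overnight exposure to 10 μM final compound was carried out on RAW-Dual macrophages in 384-well plates. IncuCyte software generated two confluency masks over all wells imaged with IncuCyte. The viability score gives confluency in relation to resting cells. A compound met the cutoff if each mask exceeded 70% of resting cells.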

Setting [4] is: agonist: CpG ODN 1826 0.5 ug/mL.

SMILES strings stand for the structures. ± gives the standard deviation.

Turning to `Cc1sc(NC(=O)c2cc(Cl)ccc2[N+](=O)[O-])nc1-c1ccccc1`, the figures for the NF-kB reporter in assay [1] (setting [4]), in assay [1] (agonist: LPS 0.1 ug/mL) and in assay [1] (agonist: MPLA […]) were 1 ± 0.064, 1.08 ± 0.089 and 0.951 ± 0.034, respectively. For the same compound, the IRF reporter in assay [2] (agonist: 3'3'-cGAMP 10 ug/mL) amounted to 0.983 ± 0.046; in assay [2] (agonist: LPS 0.1 ug/mL), 1.08 ± 0.055; in assay [2] (agonist: MPLA […]), 1.08 ± 0.12. Further, the viability score in assay [3] was 1 (active).

For `O=C(CC(c1ccccc1)c1ccccc1)Nc1ccc(CC(=O)N2CCC(O)CC2)cc1`, the NF-kB reporter was determined as 1.03 ± 0.078 in assay [1] (setting [4]), 1.13 ± 0.097 in assay [1] (agonist: LPS 0.1 ug/mL) and 0.907 ± 0.11 in assay [1] (agonist: MPLA […]). Further, the IRF reporter is 1.05 ± 0.062 in assay [2] (agonist: 3'3'-cGAMP 10 ug/mL), 1.13 ± 0.082 in assay [2] (agonist: LPS 0.1 ug/mL) and 1.25 ± 0.1 in assay [2] (agonist: MPLA […]). Moreover, in assay [3], the viability score is 1.01 (active).

Consider `O=C(c1ccccc1)C1OC1(CBr)c1ccccc1` (stereo unspecified), for which the NF-kB reporter in assay [1] (setting [4]) was 1.06 ± 0.06; in assay [1] (agonist: LPS 0.1 ug/mL) it was 0.76 ± 0.052; in assay [1] (agonist: MPLA […]), 0.663 ± 0.039. Further, the IRF reporter in assay [2] (agonist: 3'3'-cGAMP 10 ug/mL) stood at 0.0937 ± 0.0033; in assay [2] (agonist: LPS 0.1 ug/mL) it was 0.69 ± 0.072; in assay [2] (agonist: MPLA […]), 0.913 ± 0.17. Also, the viability score in assay [3] is 0.833 (active).

As for `CC(Sc1ccc(Cl)cc1)C(=O)NCc1cccnc1` (stereo unspecified), the figures for the NF-kB reporter in assay [1] (setting [4]), in assay [1] (agonist: LPS 0.1 ug/mL) and in assay [1] (agonist: MPLA […]) were 1.07 ± 0.09, 0.846 ± 0.065 and 1.08 ± 0.2, respectively. Further, the IRF reporter in assay [2] (agonist: 3'3'-cGAMP 10 ug/mL) came out at 0.846 ± 0.031; in assay [2] (agonist: LPS 0.1 ug/mL), 0.905 ± 0.058; in assay [2] (agonist: MPLA […]), 0.741 ± 0.14. In addition, the viability score in assay [3] was 0.992 (active).

For the compound `CCc1nc2ccccc2[nH]1`, the NF-kB reporter in assay [1] (setting [4]) is 1.04 ± 0.18; in assay [1] (agonist: LPS 0.1 ug/mL) it was 0.954 ± 0.076; in assay [1] (agonist: MPLA […]), 1.06 ± 0.1. Further, the results for the IRF reporter in assay [2] (agonist: 3'3'-cGAMP 10 ug/mL), in assay [2] (agonist: LPS 0.1 ug/mL) and in assay [2] (agonist: MPLA […]) were 0.998 ± 0.028, 1.23 ± 0.12 and 1.44 ± 0.21, respectively. The viability score in assay [3] was 1.01 (active).

Turning to `Cc1ncsc1C(=O)N1CC(OCC(F)(F)F)C1`, the figures for the NF-kB reporter in assay [1] (setting [4]), in assay [1] (agonist: LPS 0.1 ug/mL) and in assay [1] (agonist: MPLA […]) were 0.974 ± 0.11, 0.996 ± 0.08 and 1.01 ± 0.095, respectively. The IRF reporter came out at 1.08 ± 0.11 in assay [2] (agonist: 3'3'-cGAMP 10 ug/mL), 1.01 ± 0.09 in assay [2] (agonist: LPS 0.1 ug/mL) and 0.999 ± 0.25 in assay [2] (agonist: MPLA […]). The viability score in assay [3] was 1 (active).

As to `Clc1ccc(Cn2c(CN3CCCC3)nc3ccccc32)cc1` [Prestw-227], the NF-kB reporter in assay [1] (setting [4]) is 0.369 ± 0.076; in assay [1] (agonist: LPS 0.1 ug/mL), 1.12 ± 0.1; in assay [1] (agonist: MPLA […]), 1.06 ± 0.14. Besides, the results for the IRF reporter in assay [2] (agonist: 3'3'-cGAMP 10 ug/mL), in assay [2] (agonist: LPS 0.1 ug/mL) and in assay [2] (agonist: MPLA […]) were 0.682 ± 0.038, 1.07 ± 0.1 and 1.37 ± 0.18, respectively. Also, the viability score in assay [3] was 0.787 (active).

For the compound `CCNC(=O)CCC/C=C\C[C@@H]1[C@@H](/C=C/C(O)CCc2ccccc2)[C@@H](O)C[C@@H]1O` (stereo partly specified), the NF-kB reporter in assay [1] (setting [4]) is 0.953 ± 0.059; in assay [1] (agonist: LPS 0.1 ug/mL) it was 0.965 ± 0.076; in assay [1] (agonist: MPLA […]) it was 0.953 ± 0.041. For the same compound, the IRF reporter in assay [2] (agonist: 3'3'-cGAMP 10 ug/mL) was determined as 0.994 ± 0.055; in assay [2] (agonist: LPS 0.1 ug/mL), 0.961 ± 0.061; in assay [2] (agonist: MPLA […]), 0.95 ± 0.1. Also, in assay [3], the viability score was 1.01 (active).

Turning to `CCOC(=O)[C@@H](N)Cc1ccc(-c2cc(O[C@H](c3ccc(Cl)cc3-n3ccc(C)n3)C(F)(F)F)nc(N)n2)cc1.O=C(O)CNC(=O)c1ccccc1`, the results for the NF-kB reporter in assay [1] (setting [4]), in assay [1] (agonist: LPS 0.1 ug/mL) and in assay [1] (agonist: MPLA […]) were 0.504 ± 0.06, 0.512 ± 0.053 and 0.937 ± 0.11, respectively. For the same compound, the IRF reporter in assay [2] (agonist: 3'3'-cGAMP 10 ug/mL) came out at 0.734 ± 0.043; in assay [2] (agonist: LPS 0.1 ug/mL) it was 0.787 ± 0.026; in assay [2] (agonist: MPLA […]), 3.54 ± 0.34. Moreover, in assay [3], the viability score is 0.119 (inactive).

As to `CC1(C)OC(=O)NC1=O` [Prestw-829], the NF-kB reporter in assay [1] (setting [4]) is 1 ± 0.076; in assay [1] (agonist: LPS 0.1 ug/mL), 1.07 ± 0.065; in assay [1] (agonist: MPLA […]), 0.958 ± 0.024. For the same compound, the IRF reporter in assay [2] (agonist: 3'3'-cGAMP 10 ug/mL) is 0.93 ± 0.051; in assay [2] (agonist: LPS 0.1 ug/mL) it was 0.958 ± 0.13; in assay [2] (agonist: MPLA […]) it was 1.01 ± 0.12. In addition, in assay [3], the viability score was 0.998 (active).

With `CCSC1=C(C#N)C2(CCCC2)C(C#N)C(=O)N1` (stereo unspecified), the NF-kB reporter worked out at 1.13 ± 0.18 in assay [1] (setting [4]), 0.964 ± 0.086 in assay [1] (agonist: LPS 0.1 ug/mL) and 0.91 ± 0.081 in assay [1] (agonist: MPLA […]). Moreover, the values for the IRF reporter in assay [2] (agonist: 3'3'-cGAMP 10 ug/mL), in assay [2] (agonist: LPS 0.1 ug/mL) and in assay [2] (agonist: MPLA […]) were 0.789 ± 0.021, 1.34 ± 0.2 and 1.42 ± 0.23, respectively. Also, the viability score in assay [3] is 0.988 (active).

For `Cc1ccc(-n2ncc3c(Nc4cccc(C)c4)ncnc32)cc1`, the NF-kB reporter was determined as 0.987 ± 0.2 in assay [1] (setting [4]), 1.14 ± 0.098 in assay [1] (agonist: LPS 0.1 ug/mL) and 1.02 ± 0.1 in assay [1] (agonist: MPLA […]). Also, the values for the IRF reporter in assay [2] (agonist: 3'3'-cGAMP 10 ug/mL), in assay [2] (agonist: LPS 0.1 ug/mL) and in assay [2] (agonist: MPLA […]) were 0.938 ± 0.05, 1.09 ± 0.23 and 1.19 ± 0.15, respectively. The viability score in assay [3] is 0.995 (active).

Regarding `CCN(CC)CCNC(=O)c1ccc(N)cc1.Cl`, the NF-kB reporter in assay [1] (setting [4]) turned out to be 0.962 ± 0.14; in assay [1] (agonist: LPS 0.1 ug/mL), 0.935 ± 0.4; in assay [1] (agonist: MPLA […]), 0.887 ± 0.052. Besides, the IRF reporter in assay [2] (agonist: 3'3'-cGAMP 10 ug/mL) was determined as 0.952 ± 0.029; in assay [2] (agonist: LPS 0.1 ug/mL), 1.29 ± 0.3; in assay [2] (agonist: MPLA […]), 1.29 ± 0.097. In assay [3], the viability score was 0.993 (active).
